We go through 20 compounds from PubChem BioAssay (NCI).

Test [1] is described as follows: NCI Yeast Anticancer Drug Screen. Data for the rad50 strain (AID 155).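 Also: 0% = growth of vehicle-only cultures of the same strain.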 As to conditions: S. cerevisiae rad50 strain growth inhibition, active compounds read high; at 50.0 µM unless noted. Put shortly: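 DNA repair mutant yeast, compound exposure, growth read-out; inhibition is taken relative to vehicle.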
The nature of test [2]: NCI Yeast Anticancer Drug Screen. Data for the mec2-1 strain (AID 157). To be noted: S. cerevisiae mec2-1 strain, active compounds read high; at 50.0 µM unless noted. Put shortly:
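Mutant yeast (mec2-1) grown with compound; growth inhibition relative to vehicle control reported.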

Test [3] in a line: NCI Yeast Anticancer Drug Screen. Data for the sgs1 mgt1 strain (AID 161).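 Also: 0% = growth of cultures given vehicle only.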 To be noted: S. cerevisiae sgs1 mgt1 strain, active compounds read high; at 50.0 µM unless noted. Put shortly: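 Compounds are added to genetically altered yeast, and growth is compared with cultures given vehicle alone to give percent inhibition.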
Test [4] is described as follows: NCI Yeast Anticancer Drug Screen. Data for the cln2 rad14 strain (AID 165).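 Also: 0% = growth equal to vehicle treated cultures.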 To be noted: S. cerevisiae cln2 rad14 strain, active compounds read high; at 50.0 µM unless noted. Put shortly:
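Readout is yeast growth inhibition versus vehicle-treated controls, using a strain with cln2 and rad14 alterations exposed to compound.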

Test [5] is described as follows: NCI Yeast Anticancer Drug Screen. Data for the bub3 strain (AID 167). To be noted: S. cerevisiae bub3 mutant strain, active compounds read high; at 50.0 µM unless noted. Put shortly:
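In this screen, a yeast mutant lacking normal mitotic checkpoint function is challenged with compound. Relative growth versus vehicle gives the inhibition value.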

Test [6] in a line: NCI Yeast Anticancer Drug Screen. Data for the mlh1 rad18 strain (AID 175). To be noted: S. cerevisiae mlh1 rad18 strain growth inhibition, active compounds read high; at 50.0 µM unless noted. Put shortly: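 Genetically defined yeast (DNA repair-deficient) exposed to compounds; growth inhibition determined relative to vehicle.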

Compounds without any hit were thinned out: in the full panel of roughly 79,000, 15% have a hit. Values without a mark were called inactive. Active and inactive are the calls of the source. Rule as the data show it: active = growth inhibition above about 70%; inactive = the rest.

`N#Cc1cc2c(N)ncnc2nc1N1CCCC1`: the growth inhibition is -43.7% in test [1]; -61.8% in test [2]; -13.3% in test [3]; -2.25% in test [4]; 5.35% in test [5]; -26.2% in test [6].

For the compound `Cc1ccc(NC(=O)Oc2ccc(-c3ccccc3)cc2Br)c(Br)c1`, the growth inhibition in test [1] is 52.1%; in test [2] it was 58%; in test [3] it was 54.6%; in test [4] it was 40%; in test [5] it was 51.9%; in test [6], 53.7%.

As to `Cc1nc(Nc2nc3ccccc3[nH]2)[nH]c(=O)c1CCO`, the growth inhibition is 9.6% in test [1]; 5.4% in test [2]; -7.3% in test [3]; 21.9% in test [4]; 15.8% in test [5]; -6.45% in test [6].

With `N#CC(c1ccccc1)c1ccc(C(c2ccccc2)(c2ccccc2)C(C#N)c2ccccc2)cc1` (stereo not given), the growth inhibition in test [1] is 17.4%; in test [2], 8.55%; in test [3] it was 13.9%; in test [4] it was 19.3%; in test [5], -4.8%; in test [6] it was 5.1%.

`Cc1cc(Cl)c(OCC(=O)O)cc1C`: the growth inhibition in test [1] is -8.2%; in test [2], -9.45%; in test [3] it was -9.25%; in test [4], -8.3%; in test [5], -14.6%; in test [6], -1.9%.

As to `O=C(CC1SC(=Nc2ccccc2Cl)NC1=O)Nc1ccc(Cl)cc1Cl` (stereo not given), the growth inhibition in test [1] is -9.8%; in test [2] it was -14.8%; in test [3] it was -15.9%; in test [4], 17.7%; in test [5] it was -6.55%; in test [6], 9.7%.

Take `CCCCCCCC/C=C\CCCCCCCC(=O)NC(C)(C)C(=O)O`: the growth inhibition in test [1] is -16.2%; in test [2] it was -15.7%; in test [3], -9.5%; in test [4], 62.6%; in test [5], 32.2%; in test [6], -36.4%.

Regarding `O=C(NCCO)c1c(O)c2ccccc2[nH]c1=O`, the growth inhibition in test [1] was 2.8%; in test [2], 0.2%; in test [3], -6.05%; in test [4], 12.9%; in test [5], 6.55%; in test [6], 2.9%.

As for `CN1CCc2nc[nH]c2C1`, the growth inhibition in test [1] is 17.2%; in test [2], -4.95%; in test [3] it was 3.2%; in test [4], 10.1%; in test [5], 6.4%; in test [6] it was 10.1%.

Take `COC1=C2C[C@H](C)C[C@H](OC)[C@H](O)[C@@H](C)/C=C(\C)[C@H](OC(N)=O)[C@H](OC)/C=C\C=C(/C)C(=O)NC(=C(/C=N/N3CCN(C)CC3)C1=O)C2=O`: the growth inhibition in test [1] was 7.15%; in test [2], 0.05%; in test [3], -7.8%; in test [4] it was -8.75%; in test [5], 2.75%; in test [6] it was 18.8%.

As to `COC(=O)c1ccc(-n2cc(C(=O)OC)c([N+]#N)c2[O-])cc1`, the growth inhibition is 9.4% in test [1]; 11.6% in test [2]; -13.6% in test [3]; -13.6% in test [4]; 18.9% in test [5]; 16.6% in test [6].

Turning to `O=C(Cc1ccccc1)SC(=O)Cc1ccccc1`, the growth inhibition in test [1] is -0.05%; in test [2], 28.8%; in test [3] it was 18.6%; in test [4], -8.9%; in test [5], 39.4%; in test [6], 10%.

Consider `NC(N)=N/N=C(\c1ccc(C(F)(F)F)cc1)c1ccc(Cl)c(Cl)c1`, for which the growth inhibition in test [1] was 99.5% (active); in test [2] it was 99.5% (active); in test [3], 99.7% (active); in test [4], 99.2% (active); in test [5], 99.3% (active); in test [6], 99.7% (active).

For `COc1ccccc1C(=O)NCC1CCCN2CCCCC12` (stereo not given), the growth inhibition was 6.5% in test [1]; -6.95% in test [2]; 14.9% in test [3]; -6.5% in test [4]; 0.7% in test [5]; -45.4% in test [6].

Regarding `CCOC(=O)c1[nH]c(=S)n(C)c1C(=O)OCC`, the growth inhibition in test [1] was -12.9%; in test [2], 6.75%; in test [3] it was 29.1%; in test [4], -33%; in test [5], 8.1%; in test [6], 0.55%.

`Oc1c(CN2CCOCC2)ccc(CN2CCOCC2)c1O`: the growth inhibition in test [1] is 13.4%; in test [2] it was 17.3%; in test [3], -14.1%; in test [4], 4.55%; in test [5] it was 16.1%; in test [6], 35.5%.

As for `COc1ccc2oc3cc(Cl)ccc3c(=O)c2c1`, the growth inhibition in test [1] is 4.8%; in test [2], 0.85%; in test [3] it was -8.85%; in test [4], 4.35%; in test [5], 30.4%; in test [6], 14.2%.

With `CCCCCCCCCCCC(=O)OC(COCCC(C)C)COCCC(C)C`, the growth inhibition in test [1] is -2.9%; in test [2], -5.05%; in test [3], -3.15%; in test [4], -12.1%; in test [5], -11.9%; in test [6], 12.1%.

As to `c1cncc(C2N3CCCCC3[C@@H]3c4[nH]c5ccccc5c4CCN23)c1` (stereo not given in full), the growth inhibition in test [1] is -26.6%; in test [2], -40.5%; in test [3], -22.8%; in test [4], -8.25%; in test [5], -15.1%; in test [6] it was -26.9%.

`COc1ccc2c(c1)-c1c(ccc(OC)c1O)CC(c1ccccc1)[N+](C)(C)CC2` (stereo not given): the growth inhibition was -5.8% in test [1]; 10.7% in test [2]; -5.55% in test [3]; -12.4% in test [4]; 2.25% in test [5]; -2.5% in test [6].
